From PubChem BioAssay (NCATS)
Records with an inconclusive call do not appear. A call without a number means that no potency is given here. Values without a mark were called inactive. Activity calls are given as the source filed them. Calls follow the shape of the dose curve; as a rule, active = well fitted curve in the direction sought with a large enough effect; inconclusive = small, poorly fitted or top-dose-only effect, or another doubt; inactive = no such curve, though single readings can be large; an effect the other way counts as inactive or inconclusive.

Columns and labels:
[1] = test system: HEK293; assay: Cytotoxic Profiling of Annotated Libraries Using Quantitative High-Throughput Screening (AID 1296008); conditions: Five cell lines viability, CellTiter-Glo ATP luminescence, 48-72 h; max response: stronger effect = lower value; also: nearly all actives have a fitted effect of over 60% in size
In short: (§1)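 Cells exposed to compounds for 48 or 72 hr at 37 degrees Celsius. Viability read as ATP-coupled luminescence with CellTiter-Glo after 10 min at room temperature.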

[2] = test system: HaCat; assay: as above; conditions: Five cell lines viability, CellTiter-Glo ATP luminescence, 48-72 h; max response: stronger effect = lower value
In short: as §1

[3] = test system: KB-3-1; assay: as above; conditions: Five cell lines viability, CellTiter-Glo ATP luminescence, 48-72 h; max response: stronger effect = lower value
In short: as §1

[4] = test system: C33A; assay: Primary qHTS to identify gynecologic anti-cancer compounds using libraries of approved drugs and bioactive compounds (AID 1345084); conditions: Gynecologic cancer cell panel viability, ATPlite luminescence, 48 h; series mostly up to 57.5 µM; also: nearly all actives have a fitted effect of over 55% in size
In short: (§2)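 Cells, 1,000 per well, were allowed to settle for 16 h at 37 C before compound addition. Five concentrations were tested for 48 h, and viability was read by ATPlite luminescence after 15 min at room temperature.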

[5] = test system: CAOV3; assay: as above; conditions: Gynecologic cancer cell panel viability, ATPlite luminescence, 48 h; series mostly up to 57.5 µM
In short: as §2

[6] = test system: CASKI; assay: as above; conditions: Gynecologic cancer cell panel viability, ATPlite luminescence, 48 h; series mostly up to 57.5 µM
In short: as §2

[7] = test system: Es-2; assay: as above; conditions: Gynecologic cancer cell panel viability, ATPlite luminescence, 48 h; series mostly up to 57.5 µM
In short: as §2

[8] = test system: HeLa; assay: as above; conditions: Gynecologic cancer cell panel viability, ATPlite luminescence, 48 h; series mostly up to 57.5 µM
In short: as §2

[9] = test system: Hek293T; assay: as above; conditions: Gynecologic cancer cell panel viability, ATPlite luminescence, 48 h, control line for the selectivity index; series mostly up to 57.5 µM
In short: as §2

[10] = test system: JEG-3; assay: as above; conditions: Gynecologic cancer cell panel viability, ATPlite luminescence, 48 h; series mostly up to 57.5 µM
In short: as §2
Potency is read from the fitted curve at half-maximal effect.

| Structure (SMILES) | max response [1] | max response [2] | max response [3] | Potency [4] | Potency [5] | Potency [6] | Potency [7] | Potency [8] | Potency [9] | Potency [10] | Potency [1] | Potency [2] | Potency [3] | outcome [3] |
| --- | --- | --- | --- | --- | --- | --- | --- | --- | --- | --- | --- | --- | --- | --- |
| CO[C@H]1/C=C\O[C@@]2(C)Oc3c(C)c(O)c4c(O)c(c5c(nc6cc(C)ccn65)c4c3C2=O)NC(=O)/C(C)=C\C=C/[C@H](C)[C@H](O)[C@@H](C)[C@@H](O)[C@@H](C)[C@H](OC(C)=O)[C@@H]1C | -17.1% | -2.81% | 9.37% | inactive | inactive | inactive | inactive | inactive | inactive | inactive | – | – | – | – |
| CC(=O)O[C@@](C)(C(=O)/C=C/C(C)(C)O)[C@H]1[C@H](O)C[C@@]2(C)[C@@H]3CC=C4[C@@H](C=C(O)C(=O)C4(C)C)[C@]3(C)C(=O)C[C@]12C | – | – | – | inactive | 0.282 µM (active) | 4.47 µM (active) | – | 2.51 µM (active) | – | inactive | 5.63 µM (active) | 1.42 µM (active) | 1 µM (active) | – |
| CC(=O)C12OC(C)(C)OC1CC1C3CCC4=CC(=O)C=CC4(C)C3(F)C(O)CC12C (centres undefined) | -19.2% | -3.19% | – | inactive | – | inactive | inactive | inactive | inactive | inactive | – | – | – | inactive |
| Cc1noc(-c2ccc(-c3ccc(CC(=O)O)cc3)cc2)c1NC(=O)O[C@H](C)c1ccccc1 | -14% | -1.06% | 0.957% | inactive | inactive | inactive | inactive | inactive | inactive | inactive | – | – | – | – |
| COc1ncc(Nc2ncc([C@@H](C)N3CCN(S(C)(=O)=O)CC3)cc2-c2nc(C)nc(N)n2)cc1F | – | – | – | – | inactive | 0.398 µM (active) | inactive | inactive | 1.26 µM (active) | – | 0.259 µM (active) | 0.058 µM (active) | 9.2 µM (active) | – |
| COc1ccc(C(=O)C2CCN(CC(=O)N(Cc3nc4c(c(=O)[nH]3)COCC4)CC3CC3)CC2)cc1 | -4.04% | -5.45% | 9.05% | inactive | – | inactive | inactive | inactive | inactive | inactive | – | – | – | – |
| CNCc1ccc(-c2cc(-c3nc(-c4ccc(S(=O)(=O)C(C)C)cc4)cnc3N)on2)cc1 | – | -11.6% | – | inactive | 14.1 µM (active) | – | 8.91 µM (active) | – | – | inactive | 1.16 µM (active) | – | 1.3 µM (active) | – |
| O=C(Cc1ccc(-c2ccccc2)cc1)NC1CCC1 | 2.52% | -21.1% | 4.19% | inactive | inactive | inactive | inactive | inactive | inactive | inactive | – | – | – | – |
| CC(C)CCC(=O)CC1c2ccccc2C(=O)N1c1ccc2ccc(Cl)nc2n1 (centres undefined) | – | 3.26% | 2.42% | inactive | inactive | inactive | inactive | – | inactive | – | 16.4 µM (active) | – | – | – |
| COc1cc2nc(N3CCCC3)nc(NCCCCCN3CCCC3)c2cc1OC | – | – | – | 15.8 µM (active) | – | – | – | 25.1 µM (active) | 15.8 µM (active) | – | 4.61 µM (active) | 18.4 µM (active) | 16.4 µM (active) | – |
| CC(C)(C(=O)NCC(F)(F)C(F)(F)F)C(=O)NC1C(=O)Nc2ccccc2-c2ccccc21 (centres undefined) | – | – | – | inactive | inactive | inactive | inactive | inactive | inactive | inactive | 5.8 µM (active) | 16.4 µM (active) | 18.4 µM (active) | – |
| Cc1cc(N(C)C)ccc1-c1nc2ccc(-c3nc4ccc(N5CCN(C)CC5)cc4[nH]3)cc2[nH]1 | – | -16.4% | – | inactive | – | – | inactive | inactive | inactive | inactive | 8.2 µM (active) | – | 23.1 µM (active) | – |
| O=C(O)c1cc2cccc([N+](=O)[O-])c2[nH]1 | 2.87% | -11.1% | 5.58% | – | inactive | inactive | inactive | inactive | inactive | inactive | – | – | – | – |
| Nc1ccc(/C=C/C(=O)NCc2cc3cc(-c4ccc(C(=O)N5CCC(F)(F)CC5)cc4)cc(-c4ccc(F)cc4)c3o2)cn1 | – | – | – | 7.08 µM (active) | – | – | – | 4.47 µM (active) | 3.98 µM (active) | 1.58 µM (active) | 0.58 µM (active) | 5.17 µM (active) | 0.92 µM (active) | – |
| CC1=C(C(=O)O)/C(=C/CO[C@@H]2O[C@H](COC(=O)/C=C/c3ccc(O)cc3)[C@@H](O)[C@H](O)[C@H]2O)C(O)C1 (some centres undefined) | 1.96% | -4.87% | 2.44% | inactive | inactive | inactive | inactive | inactive | inactive | inactive | – | – | – | – |
| CCCCNc1ccc(-c2ccc(CN3CCOCC3)cn2)c(NC2CCC(O)CC2)c1 (centres undefined) | -7.2% | -2.49% | -18.8% | inactive | – | inactive | inactive | – | inactive | inactive | – | – | – | – |
| CC[C@]1(O)CC2CN(CCc3c([nH]c4ccccc34)[C@@](C(=O)OC)(c3cc4c(cc3OC)N(C=O)[C@H]3[C@@](O)(C(=O)OC)[C@H](OC(C)=O)[C@]5(CC)C=CCN6CC[C@]43[C@@H]65)C2)C1 (some centres undefined) | – | 3.94% | – | – | inactive | 0.0891 µM (active) | 0.447 µM (active) | 0.282 µM (active) | – | – | 0.0321 µM (active) | – | 0.0081 µM (active) | – |
